Key:
[1] = molecular target: Protein kinase C gamma type (Homo sapiens) (UniProt P05129); conditions: at 1 µM;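 note: each value is an averaged percent inhibition of the enzyme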
[2] = molecular target: T1, Protein kinase C iota type (Homo sapiens) (UniProt P41743); conditions: at 0.1 µM
T1 sequence (whole entry): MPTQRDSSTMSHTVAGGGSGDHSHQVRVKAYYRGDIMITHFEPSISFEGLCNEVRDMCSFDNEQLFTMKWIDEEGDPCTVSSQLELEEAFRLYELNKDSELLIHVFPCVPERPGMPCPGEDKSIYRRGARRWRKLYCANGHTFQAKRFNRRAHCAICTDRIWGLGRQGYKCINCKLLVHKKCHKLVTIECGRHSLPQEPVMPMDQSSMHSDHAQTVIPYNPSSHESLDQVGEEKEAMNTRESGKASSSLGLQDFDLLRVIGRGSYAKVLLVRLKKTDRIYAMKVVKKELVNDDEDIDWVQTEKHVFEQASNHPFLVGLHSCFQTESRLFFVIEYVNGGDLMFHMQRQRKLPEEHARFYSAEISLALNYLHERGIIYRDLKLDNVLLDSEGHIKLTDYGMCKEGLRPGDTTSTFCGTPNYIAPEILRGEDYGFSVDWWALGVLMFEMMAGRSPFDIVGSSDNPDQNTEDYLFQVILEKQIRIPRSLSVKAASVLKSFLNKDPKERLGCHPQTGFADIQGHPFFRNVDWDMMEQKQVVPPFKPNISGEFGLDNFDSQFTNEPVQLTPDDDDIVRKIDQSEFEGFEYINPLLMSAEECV

[3] = molecular target: T1, Protein kinase C iota type (Homo sapiens); conditions: at 1 µM
[4] = molecular target: Protein kinase C theta type (Homo sapiens) (UniProt Q04759); conditions: at 0.1 µM
[5] = molecular target: Protein kinase C theta type (Homo sapiens) (UniProt Q04759); conditions: at 1 µM
[6] = molecular target: Protein kinase C beta type (Homo sapiens) (UniProt P05771); conditions: at 0.1 µM
[7] = molecular target: Protein kinase C beta type (Homo sapiens) (UniProt P05771); conditions: at 1 µM
[8] = molecular target: T2, Serine/threonine-protein kinase D1 (Homo sapiens) (UniProt Q15139); conditions: at 0.1 µM
T2 sequence (whole entry): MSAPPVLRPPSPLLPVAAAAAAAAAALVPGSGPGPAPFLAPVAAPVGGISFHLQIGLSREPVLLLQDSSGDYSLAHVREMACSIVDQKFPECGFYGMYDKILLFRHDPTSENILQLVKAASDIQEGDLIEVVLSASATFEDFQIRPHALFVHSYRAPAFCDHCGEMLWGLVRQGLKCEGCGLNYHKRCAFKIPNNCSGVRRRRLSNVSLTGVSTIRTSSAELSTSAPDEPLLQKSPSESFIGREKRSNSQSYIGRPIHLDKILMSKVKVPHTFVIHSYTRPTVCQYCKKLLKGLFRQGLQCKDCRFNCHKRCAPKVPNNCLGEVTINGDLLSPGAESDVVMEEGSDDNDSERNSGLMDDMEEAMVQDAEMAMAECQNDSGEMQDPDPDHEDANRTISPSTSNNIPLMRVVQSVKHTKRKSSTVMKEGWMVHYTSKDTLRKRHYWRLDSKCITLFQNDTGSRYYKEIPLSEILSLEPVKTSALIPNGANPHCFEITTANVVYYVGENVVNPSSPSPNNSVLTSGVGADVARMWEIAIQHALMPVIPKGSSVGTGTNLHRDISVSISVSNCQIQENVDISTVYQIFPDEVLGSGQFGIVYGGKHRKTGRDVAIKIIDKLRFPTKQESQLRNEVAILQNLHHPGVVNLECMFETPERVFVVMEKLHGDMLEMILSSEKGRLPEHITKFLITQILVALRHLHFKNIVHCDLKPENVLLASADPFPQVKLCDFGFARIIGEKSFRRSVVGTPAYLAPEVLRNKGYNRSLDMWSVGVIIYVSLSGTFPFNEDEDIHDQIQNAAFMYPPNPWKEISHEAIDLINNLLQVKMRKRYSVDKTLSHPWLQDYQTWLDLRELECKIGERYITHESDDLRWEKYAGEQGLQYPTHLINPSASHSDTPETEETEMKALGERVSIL

[9] = molecular target: T2, Serine/threonine-protein kinase D1 (Homo sapiens); conditions: at 1 µM
[10] = molecular target: T3, Serine/threonine-protein kinase D2 (Homo sapiens) (UniProt Q9BZL6); conditions: at 0.1 µM
T3 sequence (whole entry): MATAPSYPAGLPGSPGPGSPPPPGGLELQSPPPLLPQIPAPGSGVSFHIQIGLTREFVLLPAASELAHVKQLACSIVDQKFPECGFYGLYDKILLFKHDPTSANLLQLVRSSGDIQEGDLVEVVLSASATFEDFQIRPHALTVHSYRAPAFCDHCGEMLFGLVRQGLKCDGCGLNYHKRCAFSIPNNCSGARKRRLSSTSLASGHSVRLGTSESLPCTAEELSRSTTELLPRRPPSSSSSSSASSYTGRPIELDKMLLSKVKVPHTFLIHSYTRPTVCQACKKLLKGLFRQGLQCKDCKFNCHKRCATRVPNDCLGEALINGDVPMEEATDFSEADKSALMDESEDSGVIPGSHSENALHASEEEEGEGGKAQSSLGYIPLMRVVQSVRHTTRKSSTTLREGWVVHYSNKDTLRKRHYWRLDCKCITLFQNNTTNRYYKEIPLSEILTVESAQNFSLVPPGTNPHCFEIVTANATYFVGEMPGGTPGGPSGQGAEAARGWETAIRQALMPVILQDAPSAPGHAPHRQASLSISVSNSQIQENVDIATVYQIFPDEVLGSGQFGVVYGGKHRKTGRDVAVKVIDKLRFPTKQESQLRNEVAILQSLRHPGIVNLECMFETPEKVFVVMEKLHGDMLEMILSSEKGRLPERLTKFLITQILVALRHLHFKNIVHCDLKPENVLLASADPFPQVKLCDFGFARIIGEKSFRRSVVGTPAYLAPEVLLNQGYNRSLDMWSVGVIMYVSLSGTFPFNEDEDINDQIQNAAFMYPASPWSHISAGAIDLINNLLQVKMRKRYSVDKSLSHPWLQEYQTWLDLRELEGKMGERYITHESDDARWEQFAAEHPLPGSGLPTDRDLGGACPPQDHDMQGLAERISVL

[11] = molecular target: T3, Serine/threonine-protein kinase D2 (Homo sapiens); conditions: at 1 µM
[12] = molecular target: T4, Serine/threonine-protein kinase D3 (Homo sapiens) (UniProt O94806); conditions: at 0.1 µM
T4 sequence (whole entry): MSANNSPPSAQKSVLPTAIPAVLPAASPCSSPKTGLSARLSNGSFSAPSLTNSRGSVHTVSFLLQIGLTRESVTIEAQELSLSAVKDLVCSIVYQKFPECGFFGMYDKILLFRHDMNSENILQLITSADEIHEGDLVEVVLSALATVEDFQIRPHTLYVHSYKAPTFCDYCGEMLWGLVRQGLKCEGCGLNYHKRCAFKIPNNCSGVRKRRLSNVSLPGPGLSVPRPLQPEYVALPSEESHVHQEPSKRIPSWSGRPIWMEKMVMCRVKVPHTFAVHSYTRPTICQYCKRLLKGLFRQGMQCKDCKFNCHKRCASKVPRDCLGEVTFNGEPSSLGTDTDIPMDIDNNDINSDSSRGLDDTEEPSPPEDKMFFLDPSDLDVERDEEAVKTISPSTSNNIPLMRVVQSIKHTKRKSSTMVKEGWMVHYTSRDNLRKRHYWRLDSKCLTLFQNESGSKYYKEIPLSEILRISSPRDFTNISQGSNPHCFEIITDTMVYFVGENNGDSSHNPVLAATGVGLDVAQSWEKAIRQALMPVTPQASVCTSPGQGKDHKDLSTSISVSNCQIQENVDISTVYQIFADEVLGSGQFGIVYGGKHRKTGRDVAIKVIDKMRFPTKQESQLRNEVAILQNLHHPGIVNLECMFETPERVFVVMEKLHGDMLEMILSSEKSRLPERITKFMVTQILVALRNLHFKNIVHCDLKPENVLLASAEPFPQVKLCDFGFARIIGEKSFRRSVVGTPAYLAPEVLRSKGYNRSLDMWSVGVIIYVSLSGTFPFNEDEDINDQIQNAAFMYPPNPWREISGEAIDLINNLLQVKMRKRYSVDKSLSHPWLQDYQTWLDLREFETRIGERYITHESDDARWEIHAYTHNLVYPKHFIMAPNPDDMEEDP

[13] = molecular target: T4, Serine/threonine-protein kinase D3 (Homo sapiens); conditions: at 1 µM
[14] = molecular target: T5, cGMP-dependent protein kinase 1 (Homo sapiens) (UniProt Q13976); conditions: at 0.1 µM
T5 sequence (whole entry): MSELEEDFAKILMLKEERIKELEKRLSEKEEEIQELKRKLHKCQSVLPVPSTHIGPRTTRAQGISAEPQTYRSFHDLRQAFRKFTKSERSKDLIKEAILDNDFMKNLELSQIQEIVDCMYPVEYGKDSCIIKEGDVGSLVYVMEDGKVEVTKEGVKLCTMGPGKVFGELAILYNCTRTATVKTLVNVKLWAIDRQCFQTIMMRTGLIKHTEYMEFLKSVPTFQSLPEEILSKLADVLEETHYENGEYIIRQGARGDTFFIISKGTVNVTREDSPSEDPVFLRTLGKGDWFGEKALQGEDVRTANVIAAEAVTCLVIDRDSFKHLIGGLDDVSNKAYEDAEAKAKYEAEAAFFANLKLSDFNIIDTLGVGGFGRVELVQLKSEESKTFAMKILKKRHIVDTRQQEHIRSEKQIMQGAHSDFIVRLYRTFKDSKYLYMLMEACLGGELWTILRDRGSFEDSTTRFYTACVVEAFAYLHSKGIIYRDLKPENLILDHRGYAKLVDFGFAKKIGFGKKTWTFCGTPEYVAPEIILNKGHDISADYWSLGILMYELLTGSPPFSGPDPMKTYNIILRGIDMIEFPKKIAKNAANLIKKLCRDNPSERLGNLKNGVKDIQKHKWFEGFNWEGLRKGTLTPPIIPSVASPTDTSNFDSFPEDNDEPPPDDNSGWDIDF

[15] = molecular target: T5, cGMP-dependent protein kinase 1 (Homo sapiens); conditions: at 1 µM
[16] = molecular target: T6, cGMP-dependent protein kinase 2 (Homo sapiens) (UniProt Q13237); conditions: at 0.1 µM
T6 sequence (whole entry): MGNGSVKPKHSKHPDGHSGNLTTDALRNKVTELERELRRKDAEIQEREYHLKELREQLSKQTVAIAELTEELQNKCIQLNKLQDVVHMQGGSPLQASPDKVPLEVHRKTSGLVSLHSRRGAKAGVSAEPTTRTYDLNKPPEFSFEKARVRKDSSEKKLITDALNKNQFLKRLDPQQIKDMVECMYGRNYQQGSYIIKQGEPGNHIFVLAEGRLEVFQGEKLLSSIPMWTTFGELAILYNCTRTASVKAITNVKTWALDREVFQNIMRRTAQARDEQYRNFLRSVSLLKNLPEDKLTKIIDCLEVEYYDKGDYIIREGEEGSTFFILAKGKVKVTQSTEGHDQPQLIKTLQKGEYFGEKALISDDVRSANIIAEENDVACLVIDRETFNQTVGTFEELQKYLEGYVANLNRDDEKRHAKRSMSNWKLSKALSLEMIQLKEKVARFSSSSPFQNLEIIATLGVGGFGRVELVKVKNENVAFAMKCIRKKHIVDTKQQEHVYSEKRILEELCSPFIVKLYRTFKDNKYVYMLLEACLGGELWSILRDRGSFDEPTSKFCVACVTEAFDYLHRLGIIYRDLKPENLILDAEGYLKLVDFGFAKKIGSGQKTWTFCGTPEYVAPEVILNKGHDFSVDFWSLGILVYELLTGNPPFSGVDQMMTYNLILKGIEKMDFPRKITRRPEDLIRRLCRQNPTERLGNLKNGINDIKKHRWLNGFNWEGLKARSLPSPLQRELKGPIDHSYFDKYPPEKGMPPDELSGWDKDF

[17] = molecular target: T6, cGMP-dependent protein kinase 2 (Homo sapiens); conditions: at 1 µM
[18] = molecular target: T7, cAMP-dependent protein kinase catalytic subunit PRKX (Homo sapiens) (UniProt P51817); conditions: at 0.1 µM
T7 sequence (whole entry): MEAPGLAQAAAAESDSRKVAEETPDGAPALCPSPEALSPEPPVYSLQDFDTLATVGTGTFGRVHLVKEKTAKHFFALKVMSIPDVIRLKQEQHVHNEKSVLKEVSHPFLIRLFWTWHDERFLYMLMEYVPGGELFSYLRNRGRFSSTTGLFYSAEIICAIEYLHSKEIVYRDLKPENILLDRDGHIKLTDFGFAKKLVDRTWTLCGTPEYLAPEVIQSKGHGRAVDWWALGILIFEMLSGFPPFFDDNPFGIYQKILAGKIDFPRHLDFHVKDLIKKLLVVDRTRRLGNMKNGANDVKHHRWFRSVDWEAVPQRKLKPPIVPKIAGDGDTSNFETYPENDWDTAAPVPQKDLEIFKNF

[19] = molecular target: T7, cAMP-dependent protein kinase catalytic subunit PRKX (Homo sapiens); conditions: at 1 µM
[20] = molecular target: Rho-associated protein kinase 1 (Homo sapiens) (UniProt Q13464); conditions: at 0.1 µM;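 note: values are mean percent inhibition of ROCK1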
Chain of Rho-associated protein kinase 1 (Homo sapiens) (Q13464 2-1354 limits assumed): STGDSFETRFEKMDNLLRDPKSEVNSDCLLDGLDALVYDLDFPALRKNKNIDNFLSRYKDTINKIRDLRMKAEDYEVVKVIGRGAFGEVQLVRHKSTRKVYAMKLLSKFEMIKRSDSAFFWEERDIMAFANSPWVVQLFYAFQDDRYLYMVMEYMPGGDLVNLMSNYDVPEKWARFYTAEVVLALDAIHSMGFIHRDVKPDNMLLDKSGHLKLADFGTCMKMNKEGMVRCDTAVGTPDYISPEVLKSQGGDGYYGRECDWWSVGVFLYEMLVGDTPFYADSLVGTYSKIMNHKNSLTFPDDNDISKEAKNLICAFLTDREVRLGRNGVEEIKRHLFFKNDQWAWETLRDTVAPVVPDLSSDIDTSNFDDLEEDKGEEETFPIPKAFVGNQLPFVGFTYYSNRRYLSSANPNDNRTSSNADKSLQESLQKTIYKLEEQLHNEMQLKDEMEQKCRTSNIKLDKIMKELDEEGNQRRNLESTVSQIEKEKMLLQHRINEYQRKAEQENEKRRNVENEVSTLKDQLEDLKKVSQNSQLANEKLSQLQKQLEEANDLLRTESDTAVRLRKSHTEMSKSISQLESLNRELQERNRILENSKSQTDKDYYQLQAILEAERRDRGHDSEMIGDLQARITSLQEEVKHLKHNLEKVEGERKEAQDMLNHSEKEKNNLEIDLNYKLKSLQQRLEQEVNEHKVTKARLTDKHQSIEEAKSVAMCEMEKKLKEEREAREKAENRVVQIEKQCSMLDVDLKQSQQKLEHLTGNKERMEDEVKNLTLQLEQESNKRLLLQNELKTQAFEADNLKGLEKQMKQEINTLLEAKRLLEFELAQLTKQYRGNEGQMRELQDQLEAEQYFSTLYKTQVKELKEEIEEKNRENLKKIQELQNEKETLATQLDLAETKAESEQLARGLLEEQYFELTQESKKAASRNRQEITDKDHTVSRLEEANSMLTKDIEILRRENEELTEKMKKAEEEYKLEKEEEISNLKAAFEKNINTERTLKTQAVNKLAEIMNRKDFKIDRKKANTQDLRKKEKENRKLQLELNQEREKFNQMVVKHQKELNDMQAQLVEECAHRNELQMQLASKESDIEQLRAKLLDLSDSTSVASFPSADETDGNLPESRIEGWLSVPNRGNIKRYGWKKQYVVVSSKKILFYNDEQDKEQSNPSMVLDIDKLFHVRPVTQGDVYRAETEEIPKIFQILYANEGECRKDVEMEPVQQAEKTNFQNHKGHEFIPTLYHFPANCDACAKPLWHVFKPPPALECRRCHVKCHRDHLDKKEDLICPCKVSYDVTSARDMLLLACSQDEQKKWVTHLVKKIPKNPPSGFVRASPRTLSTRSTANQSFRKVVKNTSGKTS

Chain of Protein kinase C beta type (Homo sapiens) (P05771 2-671 limits assumed): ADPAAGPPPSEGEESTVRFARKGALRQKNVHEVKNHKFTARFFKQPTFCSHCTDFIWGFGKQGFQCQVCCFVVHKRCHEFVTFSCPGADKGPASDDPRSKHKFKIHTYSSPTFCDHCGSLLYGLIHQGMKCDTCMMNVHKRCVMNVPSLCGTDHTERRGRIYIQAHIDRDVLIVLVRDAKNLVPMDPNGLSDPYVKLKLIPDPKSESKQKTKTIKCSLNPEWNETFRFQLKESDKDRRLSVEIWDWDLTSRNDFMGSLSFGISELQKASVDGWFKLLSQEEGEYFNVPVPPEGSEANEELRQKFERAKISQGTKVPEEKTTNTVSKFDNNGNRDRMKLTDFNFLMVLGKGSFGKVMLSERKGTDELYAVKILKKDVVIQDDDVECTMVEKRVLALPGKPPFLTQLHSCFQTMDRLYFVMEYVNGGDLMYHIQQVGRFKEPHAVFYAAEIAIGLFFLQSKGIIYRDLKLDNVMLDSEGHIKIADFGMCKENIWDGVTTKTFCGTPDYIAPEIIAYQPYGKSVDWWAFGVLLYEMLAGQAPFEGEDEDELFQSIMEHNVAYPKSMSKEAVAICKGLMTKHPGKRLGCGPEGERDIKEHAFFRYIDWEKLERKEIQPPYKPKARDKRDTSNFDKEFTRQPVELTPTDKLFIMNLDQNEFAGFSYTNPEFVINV
Chain of Protein kinase C theta type (Homo sapiens) (Q04759 whole entry, looked up): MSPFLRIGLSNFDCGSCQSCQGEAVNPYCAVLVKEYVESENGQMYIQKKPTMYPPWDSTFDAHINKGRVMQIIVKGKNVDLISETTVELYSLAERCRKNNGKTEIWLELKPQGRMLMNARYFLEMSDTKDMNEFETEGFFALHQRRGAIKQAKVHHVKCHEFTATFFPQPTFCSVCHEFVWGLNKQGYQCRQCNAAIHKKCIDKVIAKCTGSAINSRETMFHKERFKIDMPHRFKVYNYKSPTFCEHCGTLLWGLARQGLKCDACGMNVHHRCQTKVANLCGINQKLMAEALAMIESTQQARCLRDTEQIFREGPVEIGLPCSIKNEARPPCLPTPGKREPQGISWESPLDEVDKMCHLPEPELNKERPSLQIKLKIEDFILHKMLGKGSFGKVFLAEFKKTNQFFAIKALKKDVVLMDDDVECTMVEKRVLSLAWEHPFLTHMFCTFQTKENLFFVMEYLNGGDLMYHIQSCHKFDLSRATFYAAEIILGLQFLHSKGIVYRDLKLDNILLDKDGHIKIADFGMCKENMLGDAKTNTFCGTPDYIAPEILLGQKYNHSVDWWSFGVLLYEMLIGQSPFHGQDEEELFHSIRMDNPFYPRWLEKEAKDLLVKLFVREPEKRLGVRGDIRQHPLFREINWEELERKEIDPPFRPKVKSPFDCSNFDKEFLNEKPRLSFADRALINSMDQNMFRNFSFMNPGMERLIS

Row | SMILES | inhibition [1] | inhibition [2] | inhibition [3] | inhibition [4] | inhibition [5] | inhibition [6] | inhibition [7] | inhibition [8] | inhibition [9] | inhibition [10] | inhibition [11] | inhibition [12] | inhibition [13] | inhibition [14] | inhibition [15] | inhibition [16] | inhibition [17] | inhibition [18] | inhibition [19] | inhibition [20]
1 | Cc1cc(O)cc(C)c1/C=C/c1cncc(-c2nn[nH]n2)c1 | 3.79% | 2.14% | 2.11% | 2.61% | 3.08% | 1.15% | 4.04% | 1.38% | 4.65% | 2.35% | 4.1% | 2.66% | 4.77% | 2.15% | 4.8% | 2.47% | 3.8% | 1.59% | 1.75% | 1.38%
2 | Nc1nc(-c2ccc3c(c2)C(=Cc2cc(Br)c(O)c(Br)c2)C(=O)N3)cs1 | 2.01% | 0.79% | 0.34% | -1.06% | 0.33% | -0.52% | 1.78% | -1.69% | -1.78% | -2.06% | -1.39% | -1.58% | -1.34% | 0.42% | 1.43% | -0.63% | 1.49% | -0.49% | 0.42% | -0.08%
3 | Cn1cc(C=C2C(=O)Nc3cccnc32)c2ccccc21 | -0.93% | 0.27% | 1.58% | -0.39% | 0.22% | 0.8% | 0.8% | 2.63% | 10.6% | 3.33% | 9.92% | 3.79% | 10.3% | 1.8% | 3.04% | 1.83% | 3.03% | 0.64% | 0.1% | 1.45%

Reference: ChEMBL document CHEMBL1961873, “Compounds: GSK PKIS; Assays: Nanosyn kinase panel” (2012)
